What all share (assay): log2 ratio of Biotin-Ahx-Ub-VS probe labelling (fragment/DMSO); higher = less target engagement (more negative = stronger competition), active = hit call of the paper (q ≤ 0.05, log2 ratio ≤ -1)
Holding throughout (settings): compound concentration: 200 uM; treatment time: 3 h

The target in assay [1] is T1, OTUD6B (UniProt Q8N6M0).
T1 sequence (whole entry): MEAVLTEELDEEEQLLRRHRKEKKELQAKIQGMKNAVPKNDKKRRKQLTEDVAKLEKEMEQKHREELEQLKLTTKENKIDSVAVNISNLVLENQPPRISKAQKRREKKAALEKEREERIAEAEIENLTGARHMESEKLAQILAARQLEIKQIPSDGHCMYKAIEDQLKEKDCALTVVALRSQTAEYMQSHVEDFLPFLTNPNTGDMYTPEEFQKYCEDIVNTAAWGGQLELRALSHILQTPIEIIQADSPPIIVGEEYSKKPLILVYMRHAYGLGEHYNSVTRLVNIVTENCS
In short, it runs like this: (§1)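 HEK293T lysate, 495 µg per sample in Tris/CHAPS/IGEPAL buffer with protease inhibitors, was treated in triplicate with fragment at 200 µM or vehicle for 3 h and then with Biotin-Ahx-Ub-VS at 0.5 µM final for 1 h. Labelled DUBs were NeutrAvidin-enriched, digested with LysC and trypsin, and run by diaPASEF LC-MS/MS. Spectronaut label-free quantities were global-median-normalised, and values are average log2 fragment/vehicle ratios by unpaired t-test on proteins with ≥2 unique peptides.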

The target of assay [2] is T2, OTUD7B (UniProt Q6GQQ9).
T2 sequence (whole entry): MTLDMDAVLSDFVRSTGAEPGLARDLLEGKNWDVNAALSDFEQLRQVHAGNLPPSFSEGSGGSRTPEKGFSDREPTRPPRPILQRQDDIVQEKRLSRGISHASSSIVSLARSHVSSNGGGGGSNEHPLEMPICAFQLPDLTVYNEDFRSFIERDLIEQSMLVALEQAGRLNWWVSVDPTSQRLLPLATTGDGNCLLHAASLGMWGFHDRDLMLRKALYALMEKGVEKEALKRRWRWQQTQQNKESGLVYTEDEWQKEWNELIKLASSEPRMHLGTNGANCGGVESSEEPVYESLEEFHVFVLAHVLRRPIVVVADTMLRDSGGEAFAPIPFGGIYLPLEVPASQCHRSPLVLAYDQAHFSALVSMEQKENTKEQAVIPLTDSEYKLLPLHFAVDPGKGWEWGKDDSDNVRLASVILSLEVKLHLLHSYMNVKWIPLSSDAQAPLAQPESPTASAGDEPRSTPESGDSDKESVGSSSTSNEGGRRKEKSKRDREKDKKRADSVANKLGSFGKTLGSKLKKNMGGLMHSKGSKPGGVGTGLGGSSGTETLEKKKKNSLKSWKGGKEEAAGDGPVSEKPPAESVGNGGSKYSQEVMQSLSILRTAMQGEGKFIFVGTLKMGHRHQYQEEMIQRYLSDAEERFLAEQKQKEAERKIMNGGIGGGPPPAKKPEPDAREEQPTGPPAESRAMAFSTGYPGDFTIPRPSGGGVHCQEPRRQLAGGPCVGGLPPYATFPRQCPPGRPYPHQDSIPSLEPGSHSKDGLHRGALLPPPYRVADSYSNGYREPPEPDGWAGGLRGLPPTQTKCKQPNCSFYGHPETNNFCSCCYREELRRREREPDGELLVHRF
Summed up: as §1

The target in assay [3] is PRPF8 (UniProt Q6P2Q9). In short, it runs like this:
as §1

Assay [4] deals with T3, PSMD7 (UniProt P51665).
T3 sequence (whole entry): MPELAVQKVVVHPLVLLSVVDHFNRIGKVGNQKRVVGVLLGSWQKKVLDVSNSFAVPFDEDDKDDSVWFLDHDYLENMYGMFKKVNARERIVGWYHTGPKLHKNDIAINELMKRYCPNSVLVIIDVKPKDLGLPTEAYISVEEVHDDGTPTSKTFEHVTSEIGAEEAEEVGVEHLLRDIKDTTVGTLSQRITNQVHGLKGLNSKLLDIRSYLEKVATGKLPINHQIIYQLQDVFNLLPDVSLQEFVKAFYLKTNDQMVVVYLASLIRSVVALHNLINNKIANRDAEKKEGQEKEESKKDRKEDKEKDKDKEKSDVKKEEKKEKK
In short, it runs like this: as §1

In assay [5] the target is UCHL1 (UniProt P09936). Summed up: as §1
Chain of UCHL1 (P09936 whole entry, looked up): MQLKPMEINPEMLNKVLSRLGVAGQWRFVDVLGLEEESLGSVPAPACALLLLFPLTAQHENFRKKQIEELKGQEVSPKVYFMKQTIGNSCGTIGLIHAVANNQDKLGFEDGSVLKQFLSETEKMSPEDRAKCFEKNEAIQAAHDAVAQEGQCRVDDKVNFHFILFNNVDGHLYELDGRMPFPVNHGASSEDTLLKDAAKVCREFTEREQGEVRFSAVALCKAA
In assay [6] the target is T4, UCHL3 (UniProt P15374).
T4 sequence (whole entry): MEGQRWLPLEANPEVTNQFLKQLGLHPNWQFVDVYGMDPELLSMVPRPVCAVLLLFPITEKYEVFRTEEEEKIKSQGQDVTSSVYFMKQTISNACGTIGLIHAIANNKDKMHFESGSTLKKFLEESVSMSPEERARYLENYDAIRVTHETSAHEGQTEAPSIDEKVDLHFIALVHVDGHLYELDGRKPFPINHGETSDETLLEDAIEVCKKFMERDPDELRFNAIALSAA
Summed up: as §1

The target in assay [7] is T5, UCHL5 (UniProt Q9Y5K5).
T5 sequence (whole entry): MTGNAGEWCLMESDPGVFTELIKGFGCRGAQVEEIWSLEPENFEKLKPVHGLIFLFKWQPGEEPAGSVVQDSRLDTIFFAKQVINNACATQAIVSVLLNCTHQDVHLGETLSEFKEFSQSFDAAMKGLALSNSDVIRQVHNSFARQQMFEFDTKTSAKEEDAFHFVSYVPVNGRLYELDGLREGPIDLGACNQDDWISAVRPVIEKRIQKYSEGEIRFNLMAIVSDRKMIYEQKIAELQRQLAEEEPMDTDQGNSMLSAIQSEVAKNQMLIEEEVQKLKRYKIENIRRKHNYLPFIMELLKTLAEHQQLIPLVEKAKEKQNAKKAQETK
Summed up: as §1

Assay [8] concerns the target USP10 (UniProt Q14694). In short, it runs like this:
as §1

The target of assay [9] is T6, USP15 (UniProt Q9Y4E8).
T6 sequence (whole entry): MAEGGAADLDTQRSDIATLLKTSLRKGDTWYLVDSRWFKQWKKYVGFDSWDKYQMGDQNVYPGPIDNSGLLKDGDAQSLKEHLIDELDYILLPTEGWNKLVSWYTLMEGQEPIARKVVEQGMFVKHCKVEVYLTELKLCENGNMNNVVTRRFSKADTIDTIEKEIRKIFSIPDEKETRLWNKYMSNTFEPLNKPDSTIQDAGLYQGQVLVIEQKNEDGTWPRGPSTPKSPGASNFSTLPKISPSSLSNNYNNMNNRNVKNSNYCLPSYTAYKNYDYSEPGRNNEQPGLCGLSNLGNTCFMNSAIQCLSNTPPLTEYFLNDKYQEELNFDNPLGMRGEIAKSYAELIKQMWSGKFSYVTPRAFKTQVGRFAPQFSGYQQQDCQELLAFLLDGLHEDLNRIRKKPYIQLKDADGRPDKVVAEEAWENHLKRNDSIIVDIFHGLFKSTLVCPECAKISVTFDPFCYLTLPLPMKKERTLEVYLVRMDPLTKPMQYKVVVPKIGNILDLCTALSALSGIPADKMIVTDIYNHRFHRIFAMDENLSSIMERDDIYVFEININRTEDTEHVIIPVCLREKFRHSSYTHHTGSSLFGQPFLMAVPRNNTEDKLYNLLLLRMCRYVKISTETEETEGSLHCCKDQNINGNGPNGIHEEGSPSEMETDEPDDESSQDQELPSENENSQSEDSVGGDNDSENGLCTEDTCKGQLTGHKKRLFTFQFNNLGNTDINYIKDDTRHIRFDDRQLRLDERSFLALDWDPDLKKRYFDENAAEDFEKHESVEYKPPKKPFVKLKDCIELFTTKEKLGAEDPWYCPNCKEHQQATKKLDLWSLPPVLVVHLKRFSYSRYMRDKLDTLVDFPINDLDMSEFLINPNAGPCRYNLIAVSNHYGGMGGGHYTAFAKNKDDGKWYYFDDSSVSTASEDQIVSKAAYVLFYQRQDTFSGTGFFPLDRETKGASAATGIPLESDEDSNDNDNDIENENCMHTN
Summed up:
as §1

Assay [10] has as its target USP16 (UniProt Q9Y5T5). Summed up:
as §1

Values without a mark were called inactive.

Chain of USP10 (Q14694 whole entry): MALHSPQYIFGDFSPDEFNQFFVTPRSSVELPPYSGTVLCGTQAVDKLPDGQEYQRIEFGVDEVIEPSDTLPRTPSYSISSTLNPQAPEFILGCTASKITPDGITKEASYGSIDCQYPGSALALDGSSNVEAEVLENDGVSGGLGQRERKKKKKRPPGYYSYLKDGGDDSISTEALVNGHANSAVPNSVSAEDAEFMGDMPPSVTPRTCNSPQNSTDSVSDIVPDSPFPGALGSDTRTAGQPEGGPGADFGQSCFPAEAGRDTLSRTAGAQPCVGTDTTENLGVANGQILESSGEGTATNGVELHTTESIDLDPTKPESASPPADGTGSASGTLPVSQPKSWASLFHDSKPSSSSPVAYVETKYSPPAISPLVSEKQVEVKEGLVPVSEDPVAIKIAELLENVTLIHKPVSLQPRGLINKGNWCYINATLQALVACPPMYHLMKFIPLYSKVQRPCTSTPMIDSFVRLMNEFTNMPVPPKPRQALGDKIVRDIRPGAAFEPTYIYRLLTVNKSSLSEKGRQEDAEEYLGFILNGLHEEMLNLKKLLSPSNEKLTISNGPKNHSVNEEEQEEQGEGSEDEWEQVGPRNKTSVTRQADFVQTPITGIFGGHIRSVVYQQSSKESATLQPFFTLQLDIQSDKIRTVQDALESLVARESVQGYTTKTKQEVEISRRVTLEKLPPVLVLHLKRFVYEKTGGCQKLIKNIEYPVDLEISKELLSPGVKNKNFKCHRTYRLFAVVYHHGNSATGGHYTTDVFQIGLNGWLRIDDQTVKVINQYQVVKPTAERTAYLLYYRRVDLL
Chain of USP16 (Q9Y5T5 whole entry, looked up): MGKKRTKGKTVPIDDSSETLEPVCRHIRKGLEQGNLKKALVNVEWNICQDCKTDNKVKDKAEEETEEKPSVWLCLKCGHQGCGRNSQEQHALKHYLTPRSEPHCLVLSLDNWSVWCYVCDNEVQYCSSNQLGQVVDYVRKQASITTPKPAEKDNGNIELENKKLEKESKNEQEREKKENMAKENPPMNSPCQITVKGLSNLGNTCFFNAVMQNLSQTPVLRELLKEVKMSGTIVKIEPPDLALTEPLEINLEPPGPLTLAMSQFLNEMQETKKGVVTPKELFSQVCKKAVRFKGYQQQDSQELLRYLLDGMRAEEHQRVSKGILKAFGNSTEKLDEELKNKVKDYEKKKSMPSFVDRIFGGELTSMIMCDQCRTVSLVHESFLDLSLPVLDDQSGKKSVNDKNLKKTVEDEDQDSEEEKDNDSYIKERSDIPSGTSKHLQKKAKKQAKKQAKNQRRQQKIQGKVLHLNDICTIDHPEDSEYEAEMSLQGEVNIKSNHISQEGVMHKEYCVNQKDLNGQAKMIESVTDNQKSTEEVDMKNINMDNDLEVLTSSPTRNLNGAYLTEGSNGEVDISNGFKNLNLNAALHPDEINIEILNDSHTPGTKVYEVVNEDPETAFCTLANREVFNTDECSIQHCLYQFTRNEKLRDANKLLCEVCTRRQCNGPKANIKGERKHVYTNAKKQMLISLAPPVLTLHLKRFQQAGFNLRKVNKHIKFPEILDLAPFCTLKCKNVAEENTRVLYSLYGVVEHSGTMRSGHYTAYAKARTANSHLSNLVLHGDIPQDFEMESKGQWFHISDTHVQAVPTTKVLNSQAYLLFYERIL

For `O=C(CCl)Nc1cc(Cl)ccc1C(=O)O`, the “log2 ratio of Biotin-Ahx-Ub-VS probe labelling” value was 0.133 in [1]; -0.0733 in assay [2]; -0.2 in [3]; -0.0699 in assay [4]; -1.38 (active) in assay [5]; 0.231 in assay [6]. Also, the “log2 ratio of Biotin-Ahx-Ub-VS probe labelling” value in assay [7] was -0.0926; in assay [8] it was -0.101; in [9], -0.15; in assay [10] it was -0.669.
